ChEMBL document CHEMBL4513149, “CO-ADD screening of MMV (CH) - MMV compounds” (2021)
Measured potencies and affinities stand elsewhere.

Tests used:
Staphylococcus aureus = conditions: Concentration 20 uM; ASSAY_TEST Inhibition of Bacterial Growth; detection method Absorption (OD600); MEDIA CAMHB; plate type 384well; NBS; CORNING #3640; time 18 hr
Escherichia coli = conditions: Concentration 20 uM; ASSAY_TEST Inhibition of Bacterial Growth; detection method Absorption (OD600); MEDIA CAMHB; plate type 384well; NBS; CORNING #3640; time 18 hr

Structure (SMILES)	Inhibition (Staphylococcus aureus)	Inhibition (Escherichia coli)
CN1CCCC1CCO[C@](C)(c1ccccc1)c1ccc(Cl)cc1.O=C(O)/C=C/C(=O)O (some centres undefined)	18.42%	10.75%
CCc1ccc(C(NCc2nc(N)nc(N(C)C)n2)C(C)C)cc1 (centres undefined)	6.21%	7.08%
CNC(=O)c1nn(C)c2c1C(C)(C)Cc1cnc(Nc3ccc(N4CCN(C)CC4)cc3)nc1-2 [MILCICLIB]	15.75%	10.4%
CC1(C)Cc2c(c(N3CCOCC3)nc3snc(Br)c23)CO1	19.87%	4.52%
Cc1ccc(S(=O)(=O)N2CCN(C(=O)c3cc(-c4ccccc4)n[nH]3)CC2)cc1	1.4%	11.29%
Cc1cc(C)n2nc(C(=O)Nc3cc(C(F)(F)F)ccc3N3CCOCC3)nc2n1	13.59%	10.47%
COC(=O)C1=C(C)NC(C)=C(C(=O)OC(C)C)C1c1cccc2nonc12 (centres undefined) [ISRADIPINE]	3.78%	-1.04%
CC(C)(C(=O)Nc1ccc(F)cc1)n1cc(-c2ccccc2F)cn1	21.36%	9.99%
Cc1ccc(-c2cc(C(=O)Nc3cccnc3)c3cc(Br)ccc3n2)cc1	16.17%	9.4%
COc1ccc(C2=NN(C3CCCCCC3)C(=O)C2(C)C)cc1OCCCCOc1ccc(-c2nn[nH]n2)cc1	39.77%	-0.89%
O=C(NCCc1ccccc1)c1cc(-c2cccnc2)cnc1NCC1CC1	6.31%	1.84%
c1ccc(-c2[nH]c3ccccc3c2C(c2ccccn2)N2CCCC2)cc1 (centres undefined)	7%	3.92%
